# Laboratory results as given in PubChem BioAssay (NCATS).
# “And” between values parts separate entries of the source, which are not always exact repeats. Identical values can stand only once. Inconclusive results are not listed. The source made the active and inactive calls. Unless noted, the call rests on the fitted dose curve; in most records, active means well fitted curve in the direction sought with a large enough effect; inconclusive means small, poorly fitted or top-dose-only effect, or another doubt; inactive means no such curve, though single readings can be large; an effect the other way counts as inactive or inconclusive.
# How the values were obtained:
# [1] = Primary qHTS for inhibitors of nuclear receptor binding SET domain protein 2 (NSD2) in an isogenic RCH-ACV NSD2 p.E1099K mutant (9B) (AID 1645876); further: nearly all actives have a fitted effect of over 70% in size; further: potency means the concentration at half of the fitted maximal effect
# [2] = Primary qHTS for inhibitors of nuclear receptor binding SET domain protein 2 (NSD2) in an RCH-ACV wild type WT cells (2C) (AID 1645877); further: nearly all actives have a fitted effect of over 70% in size; further: potency means the concentration at half of the fitted maximal effect
# [3] = biological target: Catechol O-methyltransferase (Homo sapiens) (UniProt P21964); assay: Confirmatory Screen for Target Class Profiling of Small Molecule Inhibitors of Methyltransferases (AID 1745852; calls by dose curve; further: potency means the concentration at half of the fitted maximal effect; on activity change, negative = inhibition: on the % scale 0 is the no-effect control and ±100 the full control effect); settings: MTase-Glo luminescence, SAH detection, recombinant enzyme; measured here: COMT max response; stronger effect = lower value
# [4] = biological target: Guanidinoacetate N-methyltransferase (Homo sapiens) (UniProt Q14353); assay: as above; settings: activity change, negative = inhibition: at 57.3 µM (top of the series) unless noted
# [5] = biological target: Nicotinamide N-methyltransferase (Homo sapiens) (UniProt P40261); assay: as above; settings: MTase-Glo luminescence, SAH detection, recombinant enzyme; measured here: NNMT max response; stronger effect = lower value
# [6] = biological target: Phenylethanolamine N-methyltransferase (Homo sapiens) (UniProt P11086); assay: as above; settings: MTase-Glo luminescence, SAH detection, recombinant enzyme; measured here: PNMT max response; stronger effect = lower value
# [7] = NCATS anti-infectives library activity on HEK293 viability as a counter-qHTS vs the C. elegans viability qHTS (AID 1745854);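 further: HEK293 cells exposed to compounds for 24 hr before the viability read; on the % scale 0 is the no-effect control and ±100 the full control effect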
# Summary of the method: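 Counter-screen for cytotoxicity: HEK293, 24 hr, 37C, compounds up to 41.7 uM final (a dilution series, 1:5). Readout CellTiter-Glo luminescence, 10 min RT. Digitonin control, 83.3 uM final.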
# [8] = biological target: Glutathione peroxidase 1 (Homo sapiens) (UniProt P07203); assay: Primary qHTS Assay for Inhibitors of Recombinant Selenoprotein Glutathione Peroxidase 1 (GPX1) (AID 1845191); further: nearly all actives have a fitted effect of over 65% in size
# Summary of the method: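 GPX1 10 nM, GR 100 nM, GSH 1 mM, NADPH 0.5 mM, CHP 0.5 mM (final). 30-min cpd preincubation, RT. Ex340/Em450 read t=0, t=15 min.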
# Catechol O-methyltransferase (Homo sapiens), sequence (P21964 whole entry, looked up): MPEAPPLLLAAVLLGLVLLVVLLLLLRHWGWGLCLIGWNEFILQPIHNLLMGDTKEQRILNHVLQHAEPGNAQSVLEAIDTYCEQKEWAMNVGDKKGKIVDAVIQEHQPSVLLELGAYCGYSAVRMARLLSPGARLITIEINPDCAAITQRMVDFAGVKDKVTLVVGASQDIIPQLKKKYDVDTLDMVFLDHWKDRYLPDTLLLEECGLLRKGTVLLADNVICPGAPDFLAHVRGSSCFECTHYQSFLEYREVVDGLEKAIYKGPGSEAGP
# Nicotinamide N-methyltransferase (Homo sapiens), sequence (P40261 whole entry, looked up): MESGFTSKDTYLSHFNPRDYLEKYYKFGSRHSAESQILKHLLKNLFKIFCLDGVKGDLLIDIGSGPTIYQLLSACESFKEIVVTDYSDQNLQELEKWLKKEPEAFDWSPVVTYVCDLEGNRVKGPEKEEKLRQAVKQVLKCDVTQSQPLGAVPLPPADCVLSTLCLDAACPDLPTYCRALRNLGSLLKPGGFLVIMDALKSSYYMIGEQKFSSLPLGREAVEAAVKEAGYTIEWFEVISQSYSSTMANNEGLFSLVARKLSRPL
# Phenylethanolamine N-methyltransferase (Homo sapiens), sequence (P11086 whole entry, looked up): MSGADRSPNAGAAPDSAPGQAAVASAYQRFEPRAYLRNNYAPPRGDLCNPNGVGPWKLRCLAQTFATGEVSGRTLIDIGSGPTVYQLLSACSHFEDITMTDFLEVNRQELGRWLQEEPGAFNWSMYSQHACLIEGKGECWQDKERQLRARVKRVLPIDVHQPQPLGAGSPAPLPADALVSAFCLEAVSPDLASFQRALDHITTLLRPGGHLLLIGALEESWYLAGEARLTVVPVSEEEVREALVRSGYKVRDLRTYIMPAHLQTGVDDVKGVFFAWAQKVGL
# Glutathione peroxidase 1 (Homo sapiens), sequence (P07203 whole entry, looked up): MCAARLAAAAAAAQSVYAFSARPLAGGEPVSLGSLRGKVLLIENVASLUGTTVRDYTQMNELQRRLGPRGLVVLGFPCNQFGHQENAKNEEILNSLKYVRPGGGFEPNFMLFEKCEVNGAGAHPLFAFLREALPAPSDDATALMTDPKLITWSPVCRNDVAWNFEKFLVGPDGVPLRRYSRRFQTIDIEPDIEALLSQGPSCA
structure (smiles),measurement,setting,value
CCCCc1nc2cc(/C=C/C(=O)NO)ccc2n1CCN(CC)CC,Potency,[1],258 nM (active) and 590 nM (active)
same,Potency,[2],230 nM (active) and 525 nM (active)
same,activity,[3],-23.3%
same,"activity change, negative = inhibition",[4],4.34%
same,activity,[5],-2.78%
same,activity,[6],3.65%
same,Potency,[7],inactive
same,Potency,[8],inactive
Cc1cc(=O)oc2c(C=O)c(O)ccc12,Potency,[1],18300 nM (active)
same,Potency,[2],16.3 µM (active)
same,activity,[3],-6.39%
same,Potency,[4],17.1 µM (active)
same,activity,[5],-24%
same,activity,[6],-37.6%
CC(Nc1ncnc2nc[nH]c12)c1cc2cccc(Cl)c2c(=O)n1-c1ccccc1 (stereo unspecified),Potency,[1],332 nM (active)
same,Potency,[2],0.468 µM (active)
CC(O)(CC(=O)O)CC(=O)OCc1ccc(O[C@@H]2O[C@H](CO)[C@@H](O)[C@H](O)[C@H]2O)cc1 (stereo partly specified),Potency,[1],inactive
same,Potency,[2],inactive
same,activity,[3],-58.1%
same,"activity change, negative = inhibition",[4],2.07% [at 29.8 µM]
same,activity,[5],1.65%
same,activity,[6],1.08%
same,Potency,[8],inactive
CC(=O)OC1C(=O)C2(C)C(O)CC3OCC3(OC(C)=O)C2C(OC(=O)c2ccccc2)C2(O)CC(OC(=O)C(O)C(NC(=O)c3ccccc3)c3ccccc3)C(C)=C1C2(C)C (stereo unspecified),Potency,[1],5.2 nM (active)
same,Potency,[2],0.0065 µM (active)
COc1ccc(CNC(=O)c2cc(-c3cncc(C)c3)ncc2-c2nccs2)nc1OC,Potency,[1],inactive
same,Potency,[2],inactive
CC(=O)OC12COC1CC(O)C1(C)C(=O)C(O)C3=C(C)C(OC(=O)C(O)C(NC(=O)OC(C)(C)C)c4ccccc4)CC(O)(C(OC(=O)c4ccccc4)C21)C3(C)C (stereo unspecified),Potency,[1],6.5 nM (active)
same,Potency,[2],inactive
NC1(C(=O)NC(CCO)c2ccc(Cl)cc2)CCN(c2ncnc3[nH]ccc23)CC1 (stereo unspecified),Potency,[1],728 nM (active)
same,Potency,[2],1.3 µM (active)
